In PubChem BioAssay (EPA / NIEHS):
Inconclusive results are not listed. Calls of active or inactive are those of the source. Rule for the calls: active = hit-call score of the fitted dose curve at least 0.9, where 1 is the maximum; inconclusive = response in the unintended direction; inactive = score below 0.9.

Molecular target: human Peroxisome Proliferator-activated Receptor delta (PPARd), PPARD (gene 5467) (UniProt Q03181)
Test: ATG_PPARd_TRANS: Attagene TRANS-FACTORIAL HepG2 Assay for human Peroxisome Proliferator-activated Receptor delta (PPARd) (AID 2283002)
Procedure: ATG_TRANS is a cell-based, multiplexed-readout assay that uses HepG2, a human liver cell line, with measurements taken at 24 hours after chemical dosing in a 24-well plate.ATG_PPARd_TRANS is one of 30 assay component(s) measured or calculated from the ATG_TRANS assay. It is designed to make measurements of mRNA induction, a form of inducible reporter, as detected with fluorescence intensity signals by Reverse transcription polymerase chain reaction (RT-PCR) and Capillary electrophoresis technology.Data from the assay component ATG_PPARd_TRANS was analyzed into 1 assay endpoint. This assay endpoint, ATG_PPARd_TRANS, was analyzed in the positive analysis fitting direction relative to DMSO as the negative control and baseline of activity. Using a type of inducible reporter, measures of mRNA for gain-of-signal activity can be used to understand the reporter gene at the transcription factor-level as they relate to the gene PPARD. Furthermore, this assay endpoint can be referred to as a primary readout, because this assay has produced multiple assay endpoints where this one serves a reporter gene function. To generalize the intended target to other relatable targets, this assay endpoint is annotated to the nuclear receptor intended target family, where the subfamily is non-steroidal.
Human liver HepG2 cells are transiently transfected with multiple reporter transcription units (MRTUs) in 6-well plates using FuGene 6 reagent (Roche; 3 ml FuGene/1 mg DNA). The MRTU constructs are regulated by a cis-regulating element (promoter). […] A major difference between the CIS and TRANS system is that in CIS activities of endogenous TFs are measured, whereas the TRANS assay evaluates changes in activities of exogenous, chimeric NR-Gal4 proteins. […] At the end of 24 hour incubation, total RNA was isolated using TriZol reagent (Invitrogen). The isolated RNA is then reverse-transcribed using oligo(dT) primer and Mo-MLV reverse transcriptase (Invitrogen) with DNAse I (Ambion) treatment for 30 min. The one-tenth of the produced cDNA was amplified by PCR using Taq DNA polymerase (Invitrogen) and two reporter sequence-specific primers. The PCR products were fluorescently labeled by primer extension with 6-arboxyfluorescein (6-FAM) 5'-labeled reporter sequence-specific primer (2 min at 95 C, 20 s at 68 C and 10 min at 72 C) and these products were digested with 5U of HpaI (New England Biolabs) for 2h at 37 C. The fragments were purified using Qiaquick PCR columns (Qiagen), analyzed on an ABI 3130xL genetic analyzer (Applied Biosystems) with peak positions identified by using a set of X-rhodamine (ROX)-labeled MapMarker1000 molecular weight standards (BioVentures). The raw capillary electrophoresis data was processed using Attagraph software (Attagene).

human Peroxisome Proliferator-activated Receptor delta (PPARd), PPARD (gene 5467), sequence (Q03181 whole entry, looked up): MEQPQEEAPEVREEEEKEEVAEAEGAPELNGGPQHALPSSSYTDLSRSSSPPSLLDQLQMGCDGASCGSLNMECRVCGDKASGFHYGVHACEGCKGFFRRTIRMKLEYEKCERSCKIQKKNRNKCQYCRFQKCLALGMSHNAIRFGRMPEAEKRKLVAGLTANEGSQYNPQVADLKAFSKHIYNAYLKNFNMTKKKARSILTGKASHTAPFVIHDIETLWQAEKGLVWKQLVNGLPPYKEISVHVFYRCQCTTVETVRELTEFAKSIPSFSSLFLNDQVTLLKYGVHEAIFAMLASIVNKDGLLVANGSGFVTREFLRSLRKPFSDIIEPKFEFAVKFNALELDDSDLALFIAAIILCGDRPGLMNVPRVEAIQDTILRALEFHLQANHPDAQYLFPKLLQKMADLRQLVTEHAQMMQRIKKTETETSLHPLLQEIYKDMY

outcome, inactive:
O=c1cc[nH]c(=S)[nH]1, c1ccc(-c2ccccn2)nc1, COCc1c(C(C)C)nc(C(C)C)c(/C=C/[C@@H](O)C[C@@H](O)CC(=O)O)c1-c1ccc(F)cc1, Nc1ccc2cc3ccccc3cc2c1, O=S1(=O)OC(c2ccc(O)cc2)(c2ccc(O)cc2)c2ccccc21, CC(=O)Nc1ccc2c(c1)Cc1cc(NC(C)=O)ccc1-2, O=C1CC2CC1C1CCCC21 (stereo not given), CCOCC(=O)O, O=C(C=Cc1ccccc1)OCc1ccccc1, CC(C)COC(=O)C=Cc1ccccc1, CC(=O)C=CC1C(C)=CCC(C)C1(C)C (stereo not given), CC=CC(F)(F)C(F)(F)C(F)(F)F, CCC(=O)Oc1ccc(/C(CC)=C(\CC)c2ccc(OC(=O)CC)cc2)cc1, CCCCCCCCCCCCCOP(=O)(O)O, Cc1oncc1C(=O)Nc1ccc(C(F)(F)F)cc1, C(=CC=Nc1ccccc1)C=CNc1ccccc1, c1ccc2c(c1)ccc1ncccc12, Cc1cnc(NC(=O)C2=C(O)c3ccccc3S(=O)(=O)N2C)s1, COCCOCCOCCOCCOC, O=C1c2ccccc2C(=O)C1c1nc2ccccc2c(Br)c1O, COCC(C)N (stereo not given), CC(=O)[C@H]1[C@H](C#N)C[C@H]2[C@@H]3CC=C4C[C@@H](O)CC[C@]4(C)[C@H]3CC[C@@]21C, CC(=O)OC(C)C, CCCCCCCCCCc1ccccc1, CCOC(=O)N1CCC(=C2c3ccc(Cl)cc3CCc3cccnc32)CC1, CCOC(=O)[C@H](C)O, C[C@]12CCC(=O)C=C1CC[C@@H]1[C@@H]2C(=O)C[C@@]2(C)[C@H]1CC[C@]2(O)C(=O)CO, CCC(CC)C(=O)O, CCCCCCCCCCC=CC#N, COC=O, CCO[Si](C)(OCC)OCC, COc1ccc(NC(C)=O)cc1N, CC1(C)O[C@@H]2C[C@H]3[C@@H]4C[C@H](F)C5=CC(=O)CC[C@]5(C)[C@H]4[C@@H](O)C[C@]3(C)[C@]2(C(=O)CO)O1, O=c1cc(-c2ccccc2)oc2ccccc12, Nc1ncn([C@@H]2O[C@H](CO)[C@@H](O)[C@H]2O)c(=O)n1, CCCCCC/C=C/C=O, C=CC=CC=CCCCCC, CCN(CC#N)c1cccc(C)c1, CCCCCCCCCCCCCCCCCC#N, C=COCCCC
